Measurements: PubChem BioAssay

Biological target: Homeobox protein Hox-A13 (Mus musculus) (UniProt Q62424)
Assay: disruptors of Hoxa13 oligonucleotide interaction – biochemical, fluorescence polarization, labeled oligonucleotide, primary screen (AID 1185)
Conditions: Hoxa13:DNA binding, 15 min, higher = more signal, called active from +8 up or from −8 down

Sequence of Homeobox protein Hox-A13 (Mus musculus) (Q62424 whole entry, looked up): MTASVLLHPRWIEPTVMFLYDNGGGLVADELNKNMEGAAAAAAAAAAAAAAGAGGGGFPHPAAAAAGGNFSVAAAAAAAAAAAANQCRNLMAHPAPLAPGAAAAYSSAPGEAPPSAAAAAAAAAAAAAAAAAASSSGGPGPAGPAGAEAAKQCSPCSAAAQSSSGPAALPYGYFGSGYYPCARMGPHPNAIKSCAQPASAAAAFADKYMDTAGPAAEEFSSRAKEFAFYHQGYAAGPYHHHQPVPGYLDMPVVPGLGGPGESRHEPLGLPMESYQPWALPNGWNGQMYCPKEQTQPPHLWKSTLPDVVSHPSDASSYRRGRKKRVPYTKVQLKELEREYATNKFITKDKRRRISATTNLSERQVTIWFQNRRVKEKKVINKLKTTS

z-score, inactive:
C=C[C@H](COC(C)=O)N(Cc1ccc(OC(C)=O)c(OC)c1)S(=O)(=O)c1ccc(Br)cc1 -5.58, CCCC[C@H]1OB(O)C[C@H]2C1=C(C)C[C@H]1C(=O)N(Cc3ccccc3)C(=O)[C@H]12 -7.36, C=C[C@@H](COC(C)=O)N(Cc1ccc([N+](=O)[O-])cc1)S(=O)(=O)c1ccc(Br)cc1 -3.25, Cc1ccc(S[C@]2(C(=O)NCC(C)C)CC(=O)N(Cc3ccccc3Cl)[C@@H]2c2ccc(CO)cc2)cc1 -2.53, COCCOC(=O)N1C(=O)[C@@]2(c3cc(C#CCCO)ccc31)[C@H](c1ccccc1OCCO)N1[C@H](c3ccccc3)[C@H](c3ccccc3)OC(=O)[C@H]1[C@@H]2C(=O)N1CCN(c2ncccn2)CC1 -1.16, COCCCNC(=O)[C@@]1(c2ccc([N+](=O)[O-])cc2)CC(=O)N(CC23CC4CC(CC(C4)C2)C3)[C@@H]1c1ccc(CO)cc1 -5.17, Cc1cc(C)c(C(O)C2C=CC3C(=O)N(C)C(=O)C3N2Nc2ccccc2)c(C)c1 (centres undefined) -2.71, CCCNC(=O)[C@@H]1c2ccccc2C(=O)N(Cc2ccccc2)[C@H]1c1ccc(CO)cc1 -2.71, COc1ccc([Si](C)(C)[C@H]2[C@H](CC(=O)N(CCO)Cc3ccccc3)O[C@@]3(C(=O)N(Cc4cccc(N5CCC5=O)c4)c4ccccc43)[C@@H]2C)cc1 -2.16, COc1ccc([Si](C)(C)[C@@H]2[C@@H](CCn3cc([C@H](O)c4ccccc4)nn3)O[C@]3(C(=O)N(Cc4ccc(N5C(=O)c6cccc7cccc5c67)cc4)c4ccccc43)[C@H]2C)cc1 0.474, CCN(CC)c1ccc(N2CC=CC34O[C@@H]5C=CCCOC(=O)C5[C@H]3C(=O)N(CCCCCO)[C@@H]4C2=O)cc1 (some centres undefined) -5.22, COCCOC(=O)N1C(=O)[C@@]2(c3cc(C#CCC(C(=O)OC)C(=O)OC)ccc31)[C@H](c1ccccc1OCCO)N1[C@H](c3ccccc3)[C@H](c3ccccc3)OC(=O)[C@H]1[C@@H]2C(N)=O -1.36, COc1ccc(C(O)C2C=CC3C(=O)N(c4ccccc4)C(=O)C3N2Nc2ccc([N+](=O)[O-])cc2)cc1OCc1ccccc1 (centres undefined) -1.46, O=C1OCC=C[C@H]2OC34C=CCN(c5ccc6ccccc6c5)C(=O)[C@H]3N(CCCO)C(=O)[C@@H]4[C@@H]12 (some centres undefined) -2.03, COCCOC(=O)N1C(=O)[C@@]2(c3cc(C#CCNC(N)=O)ccc31)[C@H](C(=O)N1CCc3cc(OC)c(OC)cc3C1)[C@H]1C(=O)O[C@H](c3ccccc3)[C@H](c3ccccc3)N1[C@@H]2c1ccc(OCCO)cc1 1.53, O=C(OCCF)C1=CCC(c2cccc(Cl)c2)O1 (centres undefined) -0.701, CCC[C@@H]1C=C(C(=O)O)[C@H](c2ccc(C)cc2)N1S(=O)(=O)c1ccc(C)cc1 -3.27, COc1ccc(C#Cc2ccc3c(c2)[C@]2(C(=O)N3)[C@H](C(=O)NC[C@H](O)c3ccccc3)[C@H]3C(=O)O[C@H](c4ccccc4)[C@H](c4ccccc4)N3[C@@H]2c2ccccc2OCCO)cc1 -2.33, CC1=C2[C@@H](CCc3ccccc3)OB(O)C[C@@H]2n2c(=O)n(-c3ccccc3)c(=O)n2C1 -5.44, CCOC(=O)C1=C[C@@H](CC)N(S(=O)(=O)c2ccc(C)cc2)[C@H]1c1ccccc1 -2.63, COc1cc(C(O)C2C=CC3C(=O)N(c4ccccc4)C(=O)C3N2Nc2ccc(C#N)cc2)cc(OC)c1OC (centres undefined) -4.55, COc1ccc(C#Cc2ccc3c(c2)[C@]2(C(=O)N3)[C@H](c3ccc(O)cc3)N3[C@H](c4ccccc4)[C@H](c4ccccc4)OC(=O)[C@H]3[C@@H]2C(=O)NC[C@H](O)c2ccccc2)cc1 -0.173, COc1ccc(C#Cc2ccc3c(c2)[C@]2(C(=O)N3)[C@H](C(=O)NC[C@H](O)c3ccccc3)[C@H]3C(=O)O[C@H](c4ccccc4)[C@H](c4ccccc4)N3[C@@H]2c2ccc(OCCO)cc2)cc1 -0.878, C=CCC(OC(C)=O)[C@@H]1[C@@H](N(Cc2cccc3ccccc23)C(=O)c2cccc3ccccc23)c2cc(OCCCO)ccc2N1C(=O)c1ccc2ccccc2n1 (some centres undefined) -2.11
